# Measured values: the antibiotic and cytotoxicity screens of Wong et al. (2023)
# About 3,300 (8.5%) of roughly 39,000 compounds were called active. For the sample, actives were picked, then their nearest neighbours and some compounds at random.
# System: HepG2
# Experiment: cytotoxicity call (relative viability < 0.9)
# Conditions: 10 µM
row,SMILES,cytotoxicity call
1,COc1cc(CO)cc(I)c1O[C@H]1C=C(C(=O)NCCO)C[C@@H](NC2CCCCCC2)[C@@H]1O,active
2,Cc1cn(-c2cc(NC(=O)c3ccc(C)c(Nc4nccc(-c5cccnc5)n4)c3)cc(C(F)(F)F)c2)cn1,active
3,C[C@@H]1CN([C@@H](C)CO)C(=O)c2cccc(NC(=O)CCCCCC(=O)Nc3ccccc3N)c2O[C@@H]1CN(C)Cc1ccc(Oc2ccccc2)cc1,active
4,C[C@H](CO)N1C[C@H](C)[C@@H](CN(C)Cc2ccc(-c3ccccc3)cc2)Oc2ccc(NC(=O)Nc3ccccc3)cc2C1=O,active
5,NCCCC[C@H](NC(=O)[C@@H]1CCCN1C(=O)[C@@H]1CSSC[C@H](N)C(=O)N[C@@H](Cc2ccccc2)C(=O)N[C@@H](Cc2ccccc2)C(=O)NC(CCC(N)=O)C(=O)N[C@@H](CC(N)=O)C(=O)N1)C(=O)NCC(N)=O (some centres undefined),inactive
6,C[C@H]1CN([C@@H](C)CO)C(=O)c2cccc(NC(=O)c3cnccn3)c2O[C@@H]1CN(C)S(=O)(=O)c1ccccc1,inactive
7,C[C@@H]1CN([C@@H](C)CO)C(=O)c2cc(NC(=O)CCCN(C)C)ccc2O[C@H]1CN(C)C(=O)Nc1ccc2c(c1)OCO2,inactive
8,CC(C)C[C@@H]1NC(=O)[C@@H]2C[C@H](C(=O)NCCCCCNC(=O)CS)[C@H](c3ccc(O)cc3)N2C1=O,inactive
9,C[C@H]1CCCCO[C@@H](CN(C)C(=O)Nc2ccc(C(F)(F)F)cc2)[C@@H](C)CN([C@@H](C)CO)C(=O)c2cc(NC(=O)CCC(F)(F)F)ccc2O1,inactive
10,C[C@@H]1CN([C@H](C)CO)C(=O)Cc2cc(NC(=O)Nc3ccc(C(F)(F)F)cc3)ccc2O[C@@H]1CN(C)Cc1ccc(C(=O)Nc2ccccc2N)cc1,active
11,COc1ccc(S(=O)(=O)Nc2ccc3c(c2)C(=O)N([C@H](C)CO)C[C@H](C)[C@H](CN(C)Cc2ccc(Cl)c(Cl)c2)OCCCC[C@@H](C)O3)cc1,active
12,CN1C(=O)c2cc(NC(=O)Cc3cccs3)ccc2OC[C@H]2O[C@H](CC(=O)NCc3ccc(-c4ccccc4)cc3)CC[C@@H]21,inactive
13,COc1ccc2c3c([nH]c2c1)[C@H](CO)N(C[C@]13CCN(CC1)CC1CCCC1)S(=O)(=O)c1cn(cn1)C,inactive
14,C[C@@H]1CCCCO[C@@H](CN(C)S(=O)(=O)c2ccc(Cl)cc2)[C@@H](C)CN([C@@H](C)CO)C(=O)c2cc(NS(=O)(=O)c3ccc(Cl)cc3)ccc2O1,inactive
15,CC(C)(C)c1ccc(C(O)CCCN2CCC(C(O)(c3ccccc3)c3ccccc3)CC2)cc1 (centres undefined),active
16,CC(C)NC(=O)N(C)C[C@H]1OCCCC[C@H](C)Oc2ccc(NC(=O)Nc3ccc(C(F)(F)F)cc3)cc2C(=O)N([C@H](C)CO)C[C@@H]1C,inactive
17,CCOC(=O)c1cn[nH]c1,inactive
18,COc1ccc(NC(=O)N(C)C[C@@H]2Oc3ccc(NC(=O)C4CC4)cc3C(=O)N([C@H](C)CO)C[C@@H]2C)cc1,inactive
19,Cc1ccc(S(=O)(=O)Nc2ccc3c(c2)C(=O)N([C@@H](C)CO)C[C@@H](C)[C@@H](CN(C)S(=O)(=O)c2ccc(Cl)cc2)OCCCC[C@@H](C)O3)cc1,inactive
20,Cc1ccc(S(=O)(=O)Nc2ccc3c(c2)C(=O)N([C@H](C)CO)C[C@@H](C)[C@H](CN(C)C(=O)Nc2cccc4ccccc24)OCCCC[C@H](C)O3)cc1,active
21,C[C@H](CO)N1C[C@H](C)[C@@H](CN(C)S(=O)(=O)c2cn(C)cn2)Oc2ccc(NS(=O)(=O)c3cn(C)cn3)cc2C1=O,inactive
22,C[C@@H]1CN([C@H](C)CO)C(=O)Cc2cc(NS(=O)(=O)c3cn(C)cn3)ccc2O[C@H]1CN(C)Cc1ccc(C(=O)Nc2ccccc2N)cc1,inactive
23,C[C@H](CO)N1C[C@H](C)[C@@H](CN(C)C(=O)Nc2cccc3ccccc23)OCCCC[C@H](C)Oc2ccc(NC(=O)Nc3ccc4c(c3)OCO4)cc2C1=O,inactive
24,COc1ccccc1CNC(=O)C[C@@H]1CC[C@H]2[C@@H](COC[C@H](O)CN2C(=O)Nc2ccc(Cl)cc2)O1,inactive
25,CCC(=O)OCC(=O)C1(OC(=O)CC)C(C)CC2C3CCC4=CC(=O)C=CC4(C)C3(Cl)C(O)CC21C (centres undefined),inactive

row,SMILES,cytotoxicity call
1,COCC#Cc1cnc2c(c1)C(=O)N([C@@H](C)CO)C[C@H](C)[C@@H](CN(C)C(=O)c1cnccn1)O2,inactive
2,CCCCCCCCCCCCCCCCCCCCCCO,active
3,CN1CCN(C(=O)C[C@@H]2CC[C@H]3[C@H](COc4ccc(NC(=O)C5CCOCC5)cc4C(=O)N3C)O2)CC1,inactive
4,COc1ccccc1CNC(=O)C[C@H]1C[C@@H]2c3cc(NS(=O)(=O)c4ccc(F)cc4)ccc3O[C@@H]2[C@H](CO)O1,inactive
5,CO[C@@]12[C@H](COC(N)=O)C3=C(C(=O)C(C)=C(N)C3=O)N1C[C@@H]1N[C@@H]12,inactive
6,C[C@@H]1CN([C@@H](C)CO)C(=O)c2cc(NS(=O)(=O)c3cn(C)cn3)ccc2O[C@@H](C)CCCCO[C@@H]1CN(C)C(=O)Nc1cccc2ccccc12,active
7,Cc1cc(N)c2ccccc2[n+]1CCCCCCCCCC[n+]1c(C)cc(N)c2ccccc21.[Cl-].[Cl-],active
8,C[C@H]1CN([C@@H](C)CO)C(=O)c2cc(NC(=O)Nc3ccc(C(F)(F)F)cc3)ccc2O[C@H]1CN(C)Cc1ccc2c(c1)OCO2,active
9,COc1ccc(S(=O)(=O)Nc2ccc3c(c2)C(=O)N([C@H](C)CO)C[C@H](C)[C@@H](CN(C)Cc2ccc(C(F)(F)F)cc2)OCCCC[C@@H](C)O3)cc1,inactive
10,CO[C@@H](CN(C)C(=O)Nc1ccc(C(F)(F)F)cc1)[C@H](C)CN(Cc1ccccc1Cl)[C@H](C)CO,inactive
11,Cc1ccc(S(=O)(=O)Nc2ccc3c(c2)C(=O)N([C@@H](C)CO)C[C@H](C)[C@@H](CN(C)C(=O)Nc2ccc4c(c2)OCO4)OCCCC[C@@H](C)O3)cc1,inactive
12,C[C@H]1CN([C@@H](C)CO)C(=O)c2cc(-c3ccncc3)cnc2O[C@@H]1CN(C)S(=O)(=O)c1ccc(F)cc1,inactive
13,CNC[C@@H]1OCCCC[C@H](C)Oc2ccc(NS(=O)(=O)c3cn(C)cn3)cc2C(=O)N([C@@H](C)CO)C[C@@H]1C,inactive
14,C[C@@H]1CN([C@H](C)CO)C(=O)c2cc(NC(=O)Cc3ccccc3)ccc2O[C@@H](C)CCCCO[C@H]1CN(C)S(=O)(=O)c1cccs1,inactive
15,C[C@@H]1CN([C@H](C)CO)C(=O)c2cc(NC(=O)Nc3ccc4c(c3)OCO4)ccc2O[C@@H](C)CCCCO[C@@H]1CN(C)S(=O)(=O)c1ccc(F)cc1,inactive
16,O=C(CCCCCNC(=O)OCc1ccc(CO[C@@H]2C[C@H](c3ccc(Br)cc3)C=C(C(=O)N3CCN(Cc4ccccc4)CC3)O2)cc1)NO,inactive
17,C[C@H](CO)N1C[C@H](C)[C@H](CN(C)C(=O)c2ccncc2)Oc2cc(C#Cc3ccncc3)ccc2S1(=O)=O,active
18,CC(C)NC(=O)Nc1ccc2c(c1)CC(=O)N([C@@H](C)CO)C[C@H](C)[C@@H](CN(C)Cc1ccc(-c3ccccc3)cc1)O2,active
19,C[C@H](CO)N1C[C@H](C)[C@H](CN(C)S(C)(=O)=O)Oc2c(cccc2N(C)C)C1=O,inactive
20,COc1ccc(S(=O)(=O)Nc2ccc3c(c2)CC(=O)N([C@@H](C)CO)C[C@H](C)[C@@H](CN(C)Cc2ccncc2)O3)cc1,inactive
21,C[C@@H]1CCCn2nncc2COCCNC1=O,inactive
22,C[C@@H]1CN([C@@H](C)CO)C(=O)Cc2cc(NC(=O)CCCN(C)C)ccc2O[C@@H]1CN(C)Cc1ccc(Oc2ccccc2)cc1,active
23,COc1ccc(NC(=O)Nc2ccc3c(c2)C(=O)N([C@H](C)CO)C[C@H](C)[C@@H](CN(C)Cc2ccc(Oc4ccccc4)cc2)O3)cc1,active
24,Cc1ccc(S(=O)(=O)N(C)C[C@@H]2OCCCC[C@@H](C)Oc3ccc(NC(=O)CCC(F)(F)F)cc3C(=O)N([C@H](C)CO)C[C@H]2C)cc1,inactive
25,Cc1noc(C)c1NC(=O)N[C@H]1CC[C@H](CC(=O)N2CCN(C)CC2)O[C@@H]1CO,inactive

row,SMILES,cytotoxicity call
1,C[C@@H]1CN([C@@H](C)CO)C(=O)c2cc(NS(=O)(=O)c3cccs3)ccc2O[C@@H](C)CCCCO[C@@H]1CN(C)C(=O)Nc1ccc(C(F)(F)F)cc1,inactive
2,C[C@H](CO)N1C[C@H](C)[C@@H](CN(C)Cc2ccc(C(=O)O)cc2)Oc2c(NC(=O)c3cnccn3)cccc2C1=O,inactive
3,C[C@@H]1CN([C@H](C)CO)C(=O)Cc2cc(NS(=O)(=O)c3cccs3)ccc2O[C@@H]1CN(C)S(=O)(=O)c1ccc(F)cc1,inactive
4,C[C@H]1CN([C@@H](C)CO)C(=O)c2cccc(NS(=O)(=O)c3ccc(F)cc3)c2O[C@@H]1CN(C)S(=O)(=O)c1cccs1,inactive
5,Cc1noc(C)c1S(=O)(=O)Nc1ccc2c(c1)C(=O)N([C@@H](C)CO)C[C@H](C)[C@H](CN(C)C(=O)Nc1cccc3ccccc13)OCCCC[C@H](C)O2,inactive
6,C[C@@H]1CN([C@@H](C)CO)S(=O)(=O)c2ccc(C#CC3CCCCC3)cc2O[C@@H]1CN(C)C(=O)Cc1ccncc1,inactive
7,C[C@@H]1CN([C@@H](C)CO)C(=O)Cc2cc(NC(=O)Nc3cccc4ccccc34)ccc2O[C@H]1CN(C)Cc1ccc(Cl)c(Cl)c1,inactive
8,CCCC#Cc1cnc2c(c1)C(=O)N([C@H](C)CO)C[C@H](C)[C@H](CN(C)S(=O)(=O)c1cccc(OC)c1)O2,inactive
9,C[C@H](CO)N1C[C@H](C)[C@@H](CN(C)C(=O)Nc2ccc3c(c2)OCO3)OCCCC[C@H](C)Oc2ccc(NC(=O)CCC(F)(F)F)cc2C1=O,inactive
10,COc1ccc(N2CCN(c3nc(NCCO)nc(N4CCOCC4)n3)CC2)cc1,inactive
11,C[C@H](CO)N1C[C@H](C)[C@@H](CN(C)S(=O)(=O)c2ccc(F)cc2)Oc2ccc(NS(=O)(=O)c3cn(C)cn3)cc2C1=O,inactive
12,C[C@H]1CN([C@@H](C)CO)C(=O)Cc2cc(NC(=O)NC3CCCCC3)ccc2O[C@H]1CN(C)C(=O)Nc1cccc2ccccc12,active
13,COc1ccc2c3c([nH]c2c1)[C@H](CO)N(C[C@]13CCN(CC1)C(=O)Nc1cccc(c1)F)C(=O)c1ccc(cc1)F,inactive
14,CC(=O)Nc1cc(C(C)C)c(C(C)C)cc1C(C)C,inactive
15,CC(C)CC#Cc1ccc2c(c1)O[C@H](CN(C)Cc1cncnc1)[C@@H](C)CN([C@H](C)CO)S2(=O)=O,inactive
16,C[C@@H]1CCCCO[C@H](CN(C)Cc2ccc(Cl)c(Cl)c2)[C@H](C)CN([C@@H](C)CO)C(=O)c2cc(NC(=O)Nc3ccc4c(c3)OCO4)ccc2O1,active
17,c1ccc(-c2cc(-c3ccccc3)n(-c3ccccc3)n2)cc1,inactive
18,O=C(C[C@@H]1C[C@H]2c3cc(NC(=O)c4ccc5c(c4)OCO5)ccc3O[C@H]2[C@H](CO)O1)NCc1ccc(Oc2ccccc2)cc1,inactive
19,C[C@@H]1CN([C@@H](C)CO)C(=O)c2cc(NS(=O)(=O)c3cccs3)ccc2O[C@@H](C)CCCCO[C@H]1CN(C)Cc1ccccc1,active
20,COC(=O)Nc1nc2ccc(S(=O)c3ccccc3)cc2[nH]1 (centres undefined),active
21,O=C(COc1ccc(S(=O)(=O)N2CCOCC2)cc1)N1CCOCC1,inactive
22,Cc1noc(C)c1NC(=O)N(C)C[C@@H]1OCCCC[C@H](C)Oc2ccc(NC(=O)c3ccccc3)cc2C(=O)N([C@@H](C)CO)C[C@@H]1C,inactive
23,C[C@H](CO)N1C[C@H](C)[C@H](CN(C)C(=O)Nc2ccc(C(F)(F)F)cc2)OCCCC[C@H](C)Oc2ccc(NC(=O)Nc3ccc(C(F)(F)F)cc3)cc2C1=O,inactive
24,C[C@H]1CN([C@@H](C)CO)C(=O)Cc2cc(NC(=O)CCC(F)(F)F)ccc2O[C@@H]1CN(C)S(C)(=O)=O,inactive
